Among the data in PubChem BioAssay AID1835 (Johns Hopkins Ion Channel Center, 2009) are activity increase over dofetilide control, less the hit threshold values, retold here.

The structures appear in SMILES notation. Among all 2,400 compounds or so, about 750 (31%) were called active.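 Rule for the calls: active = median signal gain over dofetilide-blocked control wells reaching their mean plus 3 SD, so readout 1 at least 0; inactive = the rest.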 The list shows a part of the results.

Chain of Voltage-gated inwardly rectifying potassium channel KCNH2 (Homo sapiens) (Q12809 whole entry, looked up): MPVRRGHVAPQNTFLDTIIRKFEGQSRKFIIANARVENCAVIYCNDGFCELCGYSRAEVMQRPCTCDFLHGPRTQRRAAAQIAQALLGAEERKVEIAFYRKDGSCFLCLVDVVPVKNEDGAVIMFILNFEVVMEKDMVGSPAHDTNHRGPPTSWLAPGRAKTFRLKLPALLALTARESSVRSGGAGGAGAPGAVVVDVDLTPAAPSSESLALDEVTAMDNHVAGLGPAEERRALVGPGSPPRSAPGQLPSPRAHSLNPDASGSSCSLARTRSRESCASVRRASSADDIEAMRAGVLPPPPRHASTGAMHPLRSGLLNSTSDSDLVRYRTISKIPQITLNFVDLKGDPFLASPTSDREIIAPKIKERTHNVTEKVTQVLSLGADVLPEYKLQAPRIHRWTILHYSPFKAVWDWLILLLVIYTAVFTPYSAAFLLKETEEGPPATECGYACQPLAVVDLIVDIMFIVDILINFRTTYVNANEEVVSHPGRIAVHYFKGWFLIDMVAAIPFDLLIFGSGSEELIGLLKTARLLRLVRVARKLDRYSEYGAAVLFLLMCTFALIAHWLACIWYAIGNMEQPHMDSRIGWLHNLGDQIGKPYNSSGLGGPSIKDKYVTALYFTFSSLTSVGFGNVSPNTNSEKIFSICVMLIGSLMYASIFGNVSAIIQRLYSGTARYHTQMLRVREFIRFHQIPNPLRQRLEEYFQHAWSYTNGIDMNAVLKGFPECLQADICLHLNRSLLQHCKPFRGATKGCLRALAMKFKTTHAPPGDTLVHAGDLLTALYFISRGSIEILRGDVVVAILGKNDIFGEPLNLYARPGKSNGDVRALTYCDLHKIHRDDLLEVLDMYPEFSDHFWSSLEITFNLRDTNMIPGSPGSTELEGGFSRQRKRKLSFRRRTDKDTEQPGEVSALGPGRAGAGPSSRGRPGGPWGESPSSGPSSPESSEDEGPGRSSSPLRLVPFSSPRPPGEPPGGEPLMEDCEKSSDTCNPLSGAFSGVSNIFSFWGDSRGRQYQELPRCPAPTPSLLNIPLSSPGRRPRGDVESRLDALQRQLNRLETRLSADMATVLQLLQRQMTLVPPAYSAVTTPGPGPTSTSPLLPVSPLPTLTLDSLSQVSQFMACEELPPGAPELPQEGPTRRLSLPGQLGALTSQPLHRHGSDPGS

The experiment has as its target Voltage-gated inwardly rectifying potassium channel KCNH2 (Homo sapiens) (UniProt Q12809). The experiment in a line: modulators restoring hERG flux under dofetilide – cell-based, thallium flux, duplicate retest, dofetilide IC70, confirmation (AID 1835). The conditions noted are these: hERG cell line, FluxOR thallium flux, dofetilide-blocked; at 10 µM; active compounds read high.
Regarding `O=C(NC(=S)Nc1ccccc1N1CCCC1)c1ccc(-c2cccc([N+](=O)[O-])c2)o1`, the activity increase over dofetilide control, less the hit threshold was -6% (inactive).

As for `CC(C)COc1ccc(-c2nn(-c3ccccc3)cc2C(=O)Nc2nccs2)cc1`, the activity increase over dofetilide control, less the hit threshold is 20% (active).

Turning to `Cc1nnc(C)n1/N=C/c1cc(Br)cc(Br)c1O`, the activity increase over dofetilide control, less the hit threshold was 15% (active).

As for `Cc1ccc(CCNC(=O)c2cccc(NC3=NC4CS(=O)(=O)CC4S3)c2)cc1` (centres undefined), the activity increase over dofetilide control, less the hit threshold was -4% (inactive).

In the case of `CC(C)NC(=O)Nc1n[nH]c(Nc2ccc(Cl)cc2)n1`, the activity increase over dofetilide control, less the hit threshold was -1% (inactive).

As to `CCCOc1ccc(C(=O)NNC(=S)NC(=O)c2cccs2)cc1`, the activity increase over dofetilide control, less the hit threshold is -44% (inactive).

In the case of `CCCn1c(SCC(=O)Nc2nc(-c3ccc(OC)cc3)cs2)nc2c1c(=O)n(C)c(=O)n2C`, the activity increase over dofetilide control, less the hit threshold was -8% (inactive).

Consider `c1ccc(Oc2cccc(OCCn3cncn3)c2)cc1`, for which the activity increase over dofetilide control, less the hit threshold was -4% (inactive).

With `COc1ccccc1C1C(C(=O)c2ccc(C)o2)=C(O)C(=O)N1c1cc(C)on1` (centres undefined), the activity increase over dofetilide control, less the hit threshold is -1% (inactive).

As to `O=C(CCN1C(=O)/C(=C/c2cccs2)SC1=S)Nc1cccc(C(=O)O)c1`, the activity increase over dofetilide control, less the hit threshold was -13% (inactive).

Turning to `CCOc1ccc2nc(/N=C/c3c(C)[nH]n(-c4ccccc4)c3=O)sc2c1`, the activity increase over dofetilide control, less the hit threshold was 100% (active).

With `COc1cc(C2NC(=O)NC(C)=C2C(=O)OCC2CCCCC2)ccc1O` (centres undefined), the activity increase over dofetilide control, less the hit threshold is -3% (inactive).

Take `O=C(NC(=S)Nc1ccc(N2CCCCC2)c(Cl)c1)c1cccs1`: the activity increase over dofetilide control, less the hit threshold is 23% (active).

Turning to `Cc1cc(-c2ccccc2)[nH]c(=O)c1S(=O)(=O)c1ccccc1`, the activity increase over dofetilide control, less the hit threshold was -17% (inactive).

As for `CCC(=O)Nc1nnc(-c2ccccn2)o1`, the activity increase over dofetilide control, less the hit threshold is -17% (inactive).

Turning to `Cc1ccccc1OCC(=O)N=Nc1c(O)n(C)c2ccccc12`, the activity increase over dofetilide control, less the hit threshold is -5% (inactive).

Take `O=C(NCCCN1CCCC1=O)c1ccc(OC(F)(F)F)cc1`: the activity increase over dofetilide control, less the hit threshold is -18% (inactive).

`CC(=O)c1cccc(NC(=O)NCc2cccs2)c1`: the activity increase over dofetilide control, less the hit threshold was -23% (inactive).

For the compound `O=C(/C=C/c1ccccc1)CC(=O)c1ccccc1O`, the activity increase over dofetilide control, less the hit threshold is 11% (active).

Turning to `CCOC(=O)c1[nH]c(=O)[nH]c1COC(=O)c1cc2ccccc2o1`, the activity increase over dofetilide control, less the hit threshold is -2% (inactive).

In the case of `CC(C)(C)OC(=O)N1CCC2(CC1)Oc1ccc(Cl)cc1C(=O)C21CC(c2ccc(Cl)cc2)=NO1` (centres undefined), the activity increase over dofetilide control, less the hit threshold was -19% (inactive).

Turning to `Cc1ccc(-c2cccc(C3CC=CC4C3C(=O)N(Cc3ccccc3)C4c3ccc4ccccc4c3)c2)cc1` (centres undefined), the activity increase over dofetilide control, less the hit threshold is -1% (inactive).

With `CC(Oc1ccccc1F)C(=O)NC1CCS(=O)(=O)C1` (centres undefined), the activity increase over dofetilide control, less the hit threshold was -9% (inactive).

On to `COc1ccc(N2CCN(CC(O)COc3ccc(F)cc3)CC2)cc1` (centres undefined), for which the activity increase over dofetilide control, less the hit threshold was -8% (inactive).

`Cc1sc2nc[nH]c(=S)c2c1-c1ccccc1`: the activity increase over dofetilide control, less the hit threshold was 36% (active).

As for `CCOC(=O)Cc1csc(NC(=S)NC(=O)c2ccccc2C)n1`, the activity increase over dofetilide control, less the hit threshold is 3% (active).

Regarding `COc1ccc2c(C(=O)CN3CCN(c4ccccc4)CC3)c[nH]c2c1`, the activity increase over dofetilide control, less the hit threshold was -10% (inactive).

For the compound `COc1ccc(C(=O)NC(=S)N(Cc2ccccc2)Cc2ccccc2)cc1`, the activity increase over dofetilide control, less the hit threshold is 43% (active).

`Oc1c(N=NC(=S)Nc2ccccc2F)c2ccccc2n1Cc1cccc(Cl)c1`: the activity increase over dofetilide control, less the hit threshold is -1% (inactive).

With `O=C(Nc1ncc(Cc2ccc(C(F)(F)F)cc2)s1)c1ccc(-c2cccc([N+](=O)[O-])c2)o1`, the activity increase over dofetilide control, less the hit threshold was -14% (inactive).

With `COc1cc(CNn2nnnc2N)ccc1OCC(=O)NC(C)(C)C`, the activity increase over dofetilide control, less the hit threshold is -15% (inactive).

Turning to `O=C1C=C(c2ccccc2)OC(=O)C1C(=O)c1ccccc1` (centres undefined), the activity increase over dofetilide control, less the hit threshold is -4% (inactive).

Turning to `COc1ccc(N2CCN(C(=S)NC(=O)c3cccs3)CC2)c([N+](=O)[O-])c1`, the activity increase over dofetilide control, less the hit threshold is 1% (active).

Take `C=CCn1c(=S)[nH]c2nc3c(cc2c1=O)CCCC3`: the activity increase over dofetilide control, less the hit threshold was -9% (inactive).
